Experimental data published in PubChem BioAssay AID2704 (Broad Institute, 2010).
Active and inactive are the calls of the source.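 How the source made its calls: active means a dose-dependent loss of polyadenylated product, with a fitted EC50, the dose giving half the full effect; inactive means no dose-dependent effect seen.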

Assay: inhibitors of in vitro mRNA polyadenylation, dose response, orthogonal assay for polyadenylation inhibitor project, cell lysate, S. cerevisiae extracts, radioactive, gel readout (AID 2704)
Conditions: S. cerevisiae extract, GAL7 RNA polyadenylation

EC50, active:
N#C/C(=C/c1ccc([N+](=O)[O-])o1)c1nc2ccccc2[nH]1 1100 µM
N#CC1(C#N)C2=C(CCCC2)NC(c2ccccc2)C1(C#N)C#N (stereo unspecified) 280 µM
CCOc1cc(/C=C2\N=C(SC(C)C(N)=O)N(c3ccc(OC(F)F)cc3)C2=O)ccc1O (stereo unspecified) 410 µM
Cc1ccc2nc(/C(C#N)=C/c3ccc([N+](=O)[O-])o3)[nH]c2c1 700 µM
Cc1ccc(-c2nn3c(C)nnc3s2)cc1NC(=O)CSc1ccc(Cl)cc1 900 µM
COc1cc(/C=C2/CC/C(=C/c3ccc(O)c(OC)c3)C2=O)ccc1O 400 µM
